Measurements: the supplement of paper PMC11417369
± gives the standard deviation of the averaged measurements. The full ranking holds about 25,000 sequences; the median of “ln(normalized median fluorescence intensity)” is about 10, and the highest 2% start at about 12. What follows is part of a selection rich in the highest values, with near analogues and random picks from the rest.

test system: PfAP2-G AP2 domain (GST-tagged); assay: gcPBM binding intensity (ln(normalized median fluorescence intensity)); higher = stronger DNA binding
Summary of the method: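 After 1 h on an Agilent 4 × 180k array of primer-extended double-stranded 36-bp intergenic genomic probes and negative controls, bound GST-tagged P. falciparum DNA-binding domains were detected with Alexa488 anti-GST antibody and scanned at 488 nm. The domains had been expressed in E. coli, and binding took place in 1× PBS with 1% milk, 0.2 mg/ml BSA, 0.5% salmon testes DNA and 0.03% Triton X-100. Binding intensity is the highest Masliner-normalised natural-log median intensity across replicate spots of either probe orientation.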

Sequence | gcPBM binding intensity (ln)
AAAAAATAATTGAAGTGTACGTACAATGATTTTACT [XGTACX_site7663] | 11.8 ± 1.1
TTGTTAATATGATAAAAGAGGAATATTCTCTTCCTA [GTGCAC_negctrl_site659] | 9.48 ± 0.14
TAGATATATAATTTGCGTACACAAATAATATATTTT [XGTACX_site6397] | 11.4 ± 0.97
TATATAAACATCGGTAGTACACACATTCATGTATTT [XGTACX_site6443] | 11.5 ± 0.71
AAAAAAGAACGCATAGTGCATATCTAAAAGATTTTT | 9.85 ± 0.014
GTATGTATATTTATCTGTACATATTTATGTATTCTT [XGTACX_site2112] | 11.2 ± 0.64
CGGCACATTCTATATACACACATATAAATATATACA [CACACA_site566] | 9.97 ± 0.042
CAAACCCACCAACACACACACACAAAAATGATTAAA [CACACA_site2432] | 10.2 ± 0.35
TCTTGAAAAAGAATCAATCGGTCGACAAAAAAAAAA [CACACA_negctrl_site1099] | 10.4 ± 0.24
ATGACGTAGTGGTGTACACACATGGTACCTTTATTC [CACACA_site1547] | 11.6 ± 0.84
TTTTCTTTTTTCTGTTGTACTAAAAATAATTTTGTA [XGTACX_site5171] | 11.3 ± 0.87
CTACACACTTATAAATGTACAGGATTTAAGTATATG [XGTACX_site8245] | 10.9 ± 0.49
TGTCTTTAAATTTCTCAACACACAGTTATAAAAAAT [CACACA_site8930] | 9.94 ± 0.099
ATGTGATATAAGTACACACACATATGTATTTATAAC [CACACA_site6942] | 11.5 ± 0.8
TGACATATAAAATATTCACACACAAGTTATAGTTCT [CACACA_site9209] | 9.74 ± 0.11
ATTCGGATCTATAAGTGTACACAATCTAGCGAAAAG [XGTACX_site3088] | 11.5 ± 0.83
ATATATATATAATGTGTACACACATATGTATTTATA [CACACA_site8170] | 11.7 ± 0.67
ATATAAATATGACACACACACAAAAAAAATAAAGAC [CACACA_site6208] | 10.3 ± 0.2
TAGTAACTTGTATTCACACAAATTATATTATATTAC [CACACA_site5041] | 9.965 ± 0.021
AATAATTTTTAAATATAAACATTTTTTTTTTTTTTT [GTGCAC_negctrl_site532] | 9.72 ± 0.057
AAAAATAAATATATATGTACACATATGTATACAATA [XGTACX_site4692] | 11.6 ± 0.97
ATATAAATAAAAAAAAGTACATAATATATAAAAATA [XGTACX_site3065] | 11.5 ± 1
TTTTTTTTTTTTATTTGTACACATTTTCATATTTTT [XGTACX_site4406] | 11.3 ± 0.98
TGTAATAATTATTGCACGCACACAAAAACCTATAGA [CACACA_site2932] | 10.7 ± 0.4

Sequence | gcPBM binding intensity (ln)
CAAAAATAATTTAGGTGTACAAATTTGACAAAAAAA [XGTACX_site188] | 11.7 ± 0.59
ATATATTCATTTTTATGTACGTAAATTGTAAATTGG [XGTACX_site8242] | 11.6 ± 0.92
TTCCCTTTTGTAAAATGTACATATATATTTAAACAA [XGTACX_site3263] | 11.2 ± 0.54
TTATATTTTTTAATTACACACAATTTTTATAAATAT [CACACA_site4148] | 9.985 ± 0.021
CGCAACGTGAAAATACGTACACATACATTTTTATAT [XGTACX_site330] | 11.7 ± 0.85
AACAATTTTTAAAGGTGTACAATATGTATATAAGAA [XGTACX_site254] | 11.6 ± 0.93
TAAACAGTATGCAACGCATGCGTTGTTATATATAAA [TGCATGCA_site232] | 9.88 ± 0.042
ATATATATATATATATGTACATAATGCATATAATAT [XGTACX_site6142] | 11.1 ± 0.52
TAATGTATGAAATAAACACACAAGTAAGTACATAAA [CACACA_site2451] | 11.6 ± 0.98
AATAGGGTCATTCAAAAAAAAAAAAAATAATAATAC [CACACA_negctrl_site644] | 10.1 ± 0.29
TTTTAAATTTAGTGTAGTACACTTTTTTCAAATATA [XGTACX_site4659] | 11.7 ± 1.2
CTTAAAATGATAATATGTACACATAAATAATATATA [XGTACX_site8330] | 11.5 ± 0.76
ATTTTTTTACTGCAACCATATTTTTCCCTTTTATTC [CACACA_negctrl_site1282] | 10.12 ± 0.085
TATTTTACACATTTACGTACATAAATATATATATAT [XGTACX_site8788] | 11.6 ± 0.95
AGGCACAAAATTAAATGTACATATATATATATATAT [XGTACX_site3323] | 11 ± 0.6
TTATTAAATATGTACACACGTACATTTTATAAATGA [CACACA_site2387] | 11.7 ± 1.1
TTTGATTTTAATGTGTGTACACATTTATTTATATAA [XGTACX_site4806] | 11.8 ± 1.2
TTAAAAATATTATGTACACACATTTTAGATATTTGT [CACACA_site1846] | 11.6 ± 0.77
TAAAAATGATCAAAGGGTACAGTATTAATTAAAAAA [XGTACX_site1079] | 11.3 ± 0.93
TTTTTCATTTAGCTTTTACACACTATATATTATTGA [CACACA_site7888] | 9.905 ± 0.064
ATAGTTATTTTATAGCGTACACAATAAATATATAAA [XGTACX_site4445] | 11.7 ± 1.1
TATTTTGTTCTTTCCACACACAAATACATATATTGT [CACACA_site4071] | 10.3 ± 0.24
ATGAAAATTATAAAGTGTACATATAGAAACATTTAC [XGTACX_site8047] | 11.4 ± 0.99
AACAGATAAAAGGGTACACACATATATACAAGTACA [CACACA_site7959] | 11.7 ± 0.83

Sequence | gcPBM binding intensity (ln)
GTAAATAATAAACACCGTACATGGTATAATTCAATG [XGTACX_site3655] | 10.7 ± 0.33
ACATCTAGGCTTATTTTATGATACATGTGAATATAT [TGCATGCA_negctrl_site325] | 9.79 ± 0.099
GCGTAATCTATTTGCACACTTATTTGTTCTTAAAAA [CACACA_site672] | 10.2 ± 0.14
CCCTCAACGAATTTGAGTACACATTTTAAATGATAT [XGTACX_site7763] | 11.7 ± 1.1
AAATTATTATATATATGTACGTATAATGTATTTTGT [XGTACX_site2903] | 11.5 ± 1.1
AGTATACTCGGACACACACACACATATATATATATA [CACACA_site5031] | 11.1 ± 0.51
TTTATTTATTATTATGTACACACTATATTAAAACAT [CACACA_site700] | 11.4 ± 0.87
ATATGGAATAATACGCGTACACACATATATATATTA [XGTACX_site307] | 11.7 ± 1
TTATTTTTAACGTACGCACACATATAAATATATTTA [CACACA_site1976] | 11.5 ± 0.97
ATGTGTATATATTATTGTACATATATATATATATAT [XGTACX_site4627] | 11.2 ± 0.82
ATACACACTTAAAAAAGTACTTAACTACATGAATTG [XGTACX_site1203] | 11.1 ± 0.59
TGTTTTGTTTTTTGGGGTACATGTTTTGTATTATAT [XGTACX_site7997] | 11.6 ± 0.78
TACCTAAATAAATGGACACACACATATATATATATA [CACACA_site8407] | 10.8 ± 0.53
TCTTATGATGGAATGTTAAATATTACATTTTGTTTA [TGCATGCA_negctrl_site503] | 9.51 ± 0.22
GTATGTATGTATGTATGTACGTATGTATGTATATAT [XGTACX_site3369] | 11.6 ± 0.98
TATTTGTTTTTATATAGTACATAAATATATATATAT [XGTACX_site7834] | 10.9 ± 0.61
AGGTGCAAAAATAAAACATGCAAAAATAAAAATGAA [TGCATGCA_site502] | 10.07 ± 0.028
AAAATTTCTTTTTTTTGTACATATATAATAATATAT [XGTACX_site7107] | 10.9 ± 0.62
CAGGCGTGAAATATACGTACACACATTATTTATATT [XGTACX_site5337] | 11.8 ± 0.94
AGTTATTTTAAATGTAGTACACAAAAGAAATATTAA [XGTACX_site4092] | 11.6 ± 0.94
TATATATTATACACGTGTACACATTATAACAATATA [XGTACX_site7799] | 11.7 ± 0.77
TTATATATTAATAGTAGTACTATATTGAATCACCCC [XGTACX_site2868] | 11.3 ± 0.85
TTTTTTTTATTAAAAAGTACTAAACAAATTATATAT [XGTACX_site121] | 11.1 ± 0.73
GTTACATACCTATACACACACATATATAAATAAATA [CACACA_site6549] | 10.2 ± 0.18

Sequence | gcPBM binding intensity (ln)
TAAATTATAACGTGCACACATATTTAAAATGAAATG [CACACA_site2820] | 10.6 ± 0.45
GTGTAGTAAAATCGATGTACGTACAAATCAATTATT [XGTACX_site7662] | 11.8 ± 0.83
ACACATACAACGTGGTGTACAAATAATTATAATCAA [XGTACX_site2287] | 11.1 ± 0.4
TCATGTAGTAAAAACTGTACAAATTATTTATCATGT [XGTACX_site1727] | 11 ± 0.64
AATTTGTTAATATTTTGTACACATAATATAAAAACA [XGTACX_site2224] | 11.3 ± 0.89
CACCCACCCACATACACACACATACACATATATATA [CACACA_site1722] | 10.2 ± 0.25
AATTTATTTTTTTAATGTACATATGGTATAAATATA [XGTACX_site8012] | 11.3 ± 0.79
TAAAAATATATGTATACACACATATATATATATATA [CACACA_site3951] | 10 ± 0.38
AATTTTATTTAAAGTGCATGTAAAATTAAAACTTTT [TGCATGCA_site989] | 10 ± 0.057
TATGTGAATATAATCACACACAATACGGAAAGAGAC [CACACA_site7311] | 10.7 ± 0.39
AATAAATTATTATGTACACACATAATAGTATATATA [CACACA_site1820] | 11.4 ± 0.85
TATAGGTAAATGGACACACACATATTTATATTTATA [CACACA_site7683] | 10.9 ± 0.58
AAATATAATTAATGATGTACACTTATAGATATTGAT [XGTACX_site8435] | 11.4 ± 0.68
TCATTTATTTTTCTTTGTACACAAAAGTTTTTATGT [XGTACX_site690] | 11.4 ± 0.9
ATACATATACACATATGTACATATGAAAAGAAAAAT [XGTACX_site6445] | 11.1 ± 0.64
GACAAAATGATAGGGACACACAATATCAATGTTTAA [CACACA_site765] | 10.7 ± 0.51
ATTTATATATTTATACGTACTTATATATTGTTACAT [XGTACX_site6254] | 11.2 ± 0.73
TAATTTATAAATATAATATTTATGTATATGATGTTT [CACACA_negctrl_site464] | 9.795 ± 0.078
TCTTTTAAACAGTACACACACACATATATATATATA [CACACA_site924] | 11.2 ± 0.69
ATCTTTCGTACATGTACACACAGAAAAAAAAAAAAA [CACACA_site2502] | 11.5 ± 1
ATAGTATTTTTTATTACACACAAATAAAAAGAAAAA [CACACA_site2087] | 10.2 ± 0.26
ATTTAAATAATATGTACACACATTTAAAAAGTTATA [CACACA_site7347] | 11.6 ± 0.94
TAAAGTAAAGACATACTTATTTTCCATCCACTTCTT [CACACA_negctrl_site1288] | 10 ± 0.18
